# PNC inhibitor: blocks assembly of the perinucleolar compartment; PC3M PTB-GFP, PNC prevalence imaging, 16 h; stronger effect = lower value; activity change (PNC), negative = inhibition, % at 10 µM; AID 2417; hit rate 3.1% among 140,000;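 active means readout at or below -70, meaning at least 70% loss of cells showing the perinucleolar compartment, a nuclear body marking cancer cells; inconclusive means readout between -30 and a set limit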;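 further: plate controls were DMSO wells for no effect and camptothecin positive control wells for full effect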
#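 Read-out is percentage of cells bearing a perinucleolar compartment, from automated 20x imaging of fixed, Hoechst-stained PC3M PTB-GFP cells. Cells were seeded 4 h, then exposed 16 h to compound (23 nl of library stock) in duplicate plates.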
# 12-hLO inh: 12-hLO (ALOX12) enzyme inhibition | Potency, µM (doses to about 57.1 µM), for the others: at the top dose activity change, negative = inhibition, most hits filed as inhibitors | purified 12-hLO, xylenol orange hydroperoxide absorbance | P18054 | hit rate 0.12% among 150,000; active means well fitted inhibition curve with a large enough effect; inconclusive means small, poorly fitted or top-dose-only effect; further: potency means the concentration at half of the fitted maximal effect; nearly all actives have a fitted effect of over 55% in size
# Target sequence (P18054 whole entry, looked up): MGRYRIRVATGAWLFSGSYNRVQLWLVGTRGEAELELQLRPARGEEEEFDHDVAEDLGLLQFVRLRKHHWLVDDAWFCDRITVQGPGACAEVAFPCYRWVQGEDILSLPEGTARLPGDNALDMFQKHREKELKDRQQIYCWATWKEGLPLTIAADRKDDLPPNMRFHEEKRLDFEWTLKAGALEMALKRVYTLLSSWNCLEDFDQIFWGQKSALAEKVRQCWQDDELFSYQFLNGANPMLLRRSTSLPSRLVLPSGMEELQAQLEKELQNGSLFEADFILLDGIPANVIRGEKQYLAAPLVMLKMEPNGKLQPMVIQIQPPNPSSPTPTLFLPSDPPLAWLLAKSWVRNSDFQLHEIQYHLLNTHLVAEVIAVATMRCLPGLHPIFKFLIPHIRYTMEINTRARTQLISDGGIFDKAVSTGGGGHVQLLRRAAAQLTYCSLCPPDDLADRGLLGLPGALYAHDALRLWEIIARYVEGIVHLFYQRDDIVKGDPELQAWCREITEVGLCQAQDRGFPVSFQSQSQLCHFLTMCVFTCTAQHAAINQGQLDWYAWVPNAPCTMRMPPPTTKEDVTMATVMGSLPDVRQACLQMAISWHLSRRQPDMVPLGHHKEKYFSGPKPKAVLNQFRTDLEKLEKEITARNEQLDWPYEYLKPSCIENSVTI
#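 Purified human 12hLO (150 nM), preincubated 15 min with compound, then 40 uM arachidonic acid for 30 min, room temperature, Hepes pH 7.0 with 0.01% Triton X-100. Hydroperoxide detected by ferrous iron/xylenol orange; 573/405 nm absorbance ratio gives reaction progress.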
# Lamin A splicing: changes lamin A minigene splicing in HeLa cells. HeLa LMNA splicing GFP/RFP minigene ratio, 48 h. hit rate 0.01% among 200,000. Potency, µM (series often up to 46.1 µM), without a hit: top-dose ratio change, negative = inhibition, usual class: inhibitors; active means well fitted inhibition curve with a large enough effect in the signal ratio, with a control signal flat, not every such curve was filed as active; inconclusive means small, poorly fitted or top-dose-only effect, or effect the other way, or a change in a side signal; the % refers to the signal ratio; further: potency means the concentration at half of the fitted maximal effect
#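 S3 HeLa cells stably expressing lamin A-EGFP splicing minigene plus DsRed2, 600 cells/well, 48 h compound exposure at 37C. Laser-scanning cytometry; analysed as GFP (500-530 nm)/RFP (575-640 nm) total intensity ratio; 0.5% DMSO vehicle.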
# ALDH1A1 block: ALDH1A1 (human) enzyme inhibition; P00352; Purified ALDH1A1, NADH fluorescence, propionaldehyde substrate; Potency, µM (titrated, usually from 75.3 µM), for the others: at the top dose activity, negative = inhibition, actives largely listed as inhibitors; hit rate 7.3% among 220,000; AID 1030;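 further: potency means the concentration at half of the fitted maximal effect; plate controls were no enzyme wells and a reference inhibitor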
# HPGD inh: HPGD (human) dehydrogenase inhibition | purified HPGD, NADH fluorescence kinetic, PGE2 substrate | hit rate 4.3% among 150,000 | Potency, µM, inactives show at the highest dose activity change, negative = inhibition, hits mostly inhibitors | P15428 | AID 894; further: potency means the concentration at half of the fitted maximal effect
#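 NADH formation kinetics: reaction with 30 uM PGE2 and 1 mM NAD+ (final), 20 nM enzyme, Tris-HCl pH 8 with Tween 20, after 15 min compound preincubation at room temperature. Fluorescence change, last versus first of five reads.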
# * marks the source's active call; other numbers are inactive results; ? = inconclusive; . = no result given; [ ] = dose if it differs, or a comment. An excerpt weighted towards active compounds, which were near 10% of everything screened. Unless noted, the call rests on the fitted dose curve; in most records, active means well fitted inhibition curve with a large enough effect (not every such curve was filed as active); inconclusive means small, poorly fitted or top-dose-only effect, or another doubt; inactive means no such curve, though single readings can be large or run the other way. Unless noted, on the % scale 0 is the no-effect control and ±100 the full control effect.
SMILES,PNC inhibitor,12-hLO inh,Lamin A splicing,ALDH1A1 block,HPGD inh
COc1ccc(Cn2nnnc2C(C(C)C)N2CCN(c3ccccc3OC)CC2)cc1 (stereo unspecified),34.7,-14.0%,?,17.8µM*,-7.8%
Cc1ccc(-c2nc3cccnc3s2)cc1NS(=O)(=O)c1ccc2c(c1)OCCO2,-108.4*,-6.6%,-24.0%,?,?
CCN(CC)S(=O)(=O)c1ccc(F)c(C(=O)NCCC(C)C)c1,-100.0*,0.3%,-6.3%,0.9%,-10.7%
CCOc1ccc(-n2c(N)c(C(=O)NCc3ccco3)sc2=S)cc1,-85.6*,-20.2%,3.2%,22.4µM*,31.6µM*
O=C(Nc1ccc(Cl)cc1F)c1cc(S(=O)(=O)NCc2ccc3c(c2)OCO3)ccc1F,.,.,-10.8%[46 µM],.,.
CC(=O)Nc1ccc(NC(=O)C2CCN(C(=O)c3cccs3)CC2)cc1,.,.,.,12.6µM*,.
COC(=O)C(O)C1C(C)(C)C(OC(C)=O)C2CC3=C4CC(=O)OC(c5ccoc5)[C@]4(C)CCC3[C@@]1(C)C2=O (stereo partly specified),.,2.7%,.,-0.4%,-5.8%
O=C(O)c1ccccc1SC1CC(=O)N(C2CCCCC2)C1=O (stereo unspecified),40.3,0.0%,-7.8%,0.631µM*,-7.7%
Cc1ccc(S(=O)(=O)c2cc(N3CCOCC3)nc(-c3ccccc3)n2)cc1,?,5.5%,-5.3%,?,-12.3%
O=C(Nc1cccc2cccnc12)c1cccnc1,-85.3*,-1.3%,-4.3%,-5.4%,-8.3%
CN1CCN(c2nc3c(c(=O)n(C)c(=O)n3C)n2Cc2cccc3ccccc23)CC1,42.0,1.7%,-5.4%,11.2µM*,-8.3%
CN(CCO)c1cc(N2CCCCC2)c2nonc2c1[N+](=O)[O-],.,.,.,15.8µM*,.
COc1ccc(/C=C/C(=O)NC(=S)NNC(=O)c2cccnc2)cc1OC,-9.1,0.9%,7.3%,4.0%,31.6µM*
CCOC(=O)c1cc(C(=O)c2cc(Br)ccc2O)coc1=N,.,.,?,4.7%,.
O=C(O)/C=C/C(=O)Nc1cccc(C(F)(F)F)c1,?,-7.8%,-5.6%,20µM*,0.3%
O=C(NNC(=S)NC1CCCCC1)c1ccc2c(c1)OCO2,-14.8,0.3%,-11.2%,-10.5%,-12.6%
O=C(O)CCC(=O)Nc1ccc(C(=O)N2CCCCC2)cc1,-24.2,-0.6%,14.4%,-5.9%,0.708µM*
O=C(c1cccc(Br)c1)c1conc1C(=O)c1ccco1,-113.8*,0.5%,2.7%,-4.7%,-5.0%
C/C(=N\NC(=O)CCc1ccccc1)C1C(=O)c2ccccc2C1=O,.,.,?,-4.1%,.
O=c1oc2ccccc2c(NCCO)c1[N+](=O)[O-],.,.,.,5.8%,.
CCOC(=O)CNC(=O)CSc1nc2cccnc2n1C1CCCCC1,-92.5*,-5.4%,19.5%,0.4%,-13.2%
CC(NS(=O)(=O)c1ccc(Cl)cc1)C(=O)NCc1ccco1 (stereo unspecified),?,-0.3%,-1.4%,-2.6%,-8.2%
Cn1c(Cc2ccccc2)nnc1SCC(=O)c1ccc(Br)s1,-29.7,4.0%,9.8%,14.1µM*,28.2µM*
CCN1C(=O)N/C(=C/c2ccc(Sc3ccc(C)cc3)o2)C1=O,?,-6.9%,12.0%,?,?
CC1=C(C#N)C(c2ccoc2)C(C(=O)OCc2ccccc2)=C(N)S1 (stereo unspecified),-24.2,-22.0%,-8.9%,28.2µM*,-18.1%
SMILES,PNC inhibitor,12-hLO inh,Lamin A splicing,ALDH1A1 block,HPGD inh
COc1ccc(-c2nc(SCC(=O)NCCCc3ccccc3)n[nH]2)cc1,.,.,2.8%[46 µM],.,.
Cn1c(=O)c(C(=O)c2ccccc2)nc2ccccc21,?,-0.5%,-13.3%,0.4%,-21.1%
O=C(C1CCCN(S(=O)(=O)c2cnc[nH]2)C1)N1CC(=O)N(CCc2ccccc2)C(=O)C1 (stereo unspecified),-119.3*,1.2%,-6.6%,-12.7%,1.5%
O=C(COc1ccc(S(=O)(=O)N2CCCC2)cc1)NCC1CCCO1 (stereo unspecified),.,.,?,-3.8%,.
COc1ccc(/C=C/C(=O)c2ccc(Cl)s2)cc1O,-11.3,?,?,?,?
NC(=O)c1cc(C(=O)c2cccc(Cl)c2Cl)c[nH]1,.,.,4.9%[46 µM],?,.
CC(C)(C)OC(=O)N1CCC(c2c(C(=O)NCCN3CCOCC3)cnn2-c2ccc(F)cc2)CC1,.,.,11.3%[46 µM],.,.
CC(=O)c1c(C)[nH]c(C(=O)N2CCc3ccccc3C2)c1C,84.1,0.8%,-14.3%,0.2%,17.8µM*
CC1(C)Oc2cc3c(cc2O1)OC(C)(C)O3,.,.,.,7.8%[13.5 µM],.
Cc1cc([N+](=O)[O-])cc2c1NC(=O)C2(O)N1CCOCC1 (stereo unspecified),.,.,-9.6%[46 µM],?,.
O=C(CCC1CCCCC1)Nc1ccccc1-c1ccccc1,?,-3.6%,17.0%,?,-15.7%
CC(C)(C)c1nnc2sc(SCCN3C(=O)c4ccccc4C3=O)nn2c1=O,-15.7,-3.5%,6.4%,-2.1%,-13.8%
Cc1ccc(/C=c2\s/c(=C(/C#N)C(=O)N3CCCC3)n(Cc3ccco3)c2=O)s1,-89.9*,-27.9%,15.9%,3.55µM*,?
O=C(/C=C/c1ccccc1)NCCCNC(=O)/C=C/c1ccccc1,.,.,26.0%[46 µM],-4.1%,.
CCN1C(=O)/C(=C/c2ccc(C)o2)N(C)C1=S,?,-23.1%,?,1.58µM*,?
CCOc1ccccc1CNS(=O)(=O)c1cnc(N)nc1,.,.,2.6%[46 µM],.,.
COc1ccc(S(=O)(=O)N=Nc2c(O)[nH]c3ccccc23)cc1,.,.,.,25.1µM*,.
COc1cccc(CNC(=O)Cn2nc(-c3ccc(C)cc3)ccc2=O)c1,.,.,11.4%[46 µM],.,.
Cc1ccc(C(=O)O)cc1,.,0.0%,.,?,-12.1%
CC(C)Oc1ccccc1C1CC(=O)Nc2cc3c(cc21)OCCO3 (stereo unspecified),-96.9*,-10.8%,?,1.9%,-10.9%
CCOC(=O)c1sc2ccccc2c1S(=O)(=O)N1CCN(c2cccc(C)c2)C(C)C1 (stereo unspecified),.,.,-7.2%[46 µM],.,.
O=C(CSc1nnc2scc(-c3ccccc3)n12)N1CCN(Cc2ccccc2)CC1,9.2,-2.6%,2.2%,-11.0%,-9.0%
CCN(CC)CCNC(=O)c1ccc2c(c1)NC(=O)C(CS(=O)(=O)Cc1ccc(F)cc1Cl)N2 (stereo unspecified),.,.,12.9%[46 µM],.,.
CC[C@@]1(O)CC2CN(CCc3c([nH]c4ccccc34)[C@](C(=O)OC)(c3cc4c(cc3OC)N(C)C3[C@@](O)(C(=O)OC)C(OC(C)=O)[C@]5(CC)C=CCN6CC[C@@]43C65)C2)C1 (stereo partly specified),.,-10.1%,.,-0.1%,-4.5%
O=C(COC(=O)c1ccc2c(c1Cl)C(=O)c1ccccc1C2=O)NC1CCCCC1,18.7,1.4%,6.6%,-7.7%,6.31µM*
COc1cccc(N=C2C(=O)N3CCCc4cccc2c43)c1,15.9,-1.2%,10.1%,0.159µM*,-11.3%
CCc1cc2c(=O)n(CCC(C)C)c(=S)[nH]c2s1,.,.,?,15.8µM*,.

# Bioassay records deposited in PubChem BioAssay by National Center for Advancing Translational Sciences (NCATS).
